Assay results from PMC5540273 (PLoS ONE, 2017).

How the values were obtained:
Conditions in all cases: concentration: 1 μM, replicates: in singlicate; n = 1
NIM1 = tested on: T1, NIM1
T1 construct: gene MGC42105

NLK = tested on: NLK
OSR1 = tested on: T2, OSR1
T2 construct: gene OXSR1

PAK1 = tested on: PAK1
PAK2 = tested on: PAK2
PAK3 = tested on: PAK3
PAK4 = tested on: PAK4
PAK6 = tested on: PAK6
PAK7 = tested on: PAK7
PCTK1 = tested on: T3, PCTK1
T3 construct: gene CDK16

PCTK2 = tested on: T4, PCTK2
T4 construct: gene CDK17

PCTK3 = tested on: T5, PCTK3
T5 construct: gene CDK18

PDGFRA = tested on: PDGFRA
PDGFRB = tested on: PDGFRB
PDPK1 = tested on: PDPK1
PFTAIRE2 = tested on: PFTAIRE2
PFTK1 = tested on: T6, PFTK1
T6 construct: gene CDK14

PHKG1 = tested on: PHKG1
PHKG2 = tested on: PHKG2
PIK3C2B = tested on: PIK3C2B
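Also: KINOMEscan kinase panel screen.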

Compound	%Inh (NIM1) [%]	%Inh (NLK) [%]	%Inh (OSR1) [%]	%Inh (PAK1) [%]	%Inh (PAK2) [%]	%Inh (PAK3) [%]	%Inh (PAK4) [%]	%Inh (PAK6) [%]	%Inh (PAK7) [%]	%Inh (PCTK1) [%]	%Inh (PCTK2) [%]	%Inh (PCTK3) [%]	%Inh (PDGFRA) [%]	%Inh (PDGFRB) [%]	%Inh (PDPK1) [%]	%Inh (PFTAIRE2) [%]	%Inh (PFTK1) [%]	%Inh (PHKG1) [%]	%Inh (PHKG2) [%]	%Inh (PIK3C2B) [%]
Nc1n[nH]c2cnc(-c3ccccc3)cc12 [SB-642124]	29	31	12	21	15	34	0	0	6	11	0	10	0	21	0	3	19	0	0	0
CN1CCN(CCCNc2nccc(-c3c(-c4ccc(F)cc4)nn4cc(C(F)(F)F)ccc34)n2)CC1 [GW621581]	0	55	6	8	7	30	0	0	0	0	0	12	0	10	3	13	0	0	0	0
COc1cc(Nc2nccc(-c3c(-c4cccc(NC(=O)c5c(F)cccc5F)c4)nn4ccccc34)n2)cc(OC)c1OC [GSK323521]	39	0	4	11	5	44	9	7	6	3	8	29	89	99.7	13	25	3	4	10	27
Nc1ncnc2c1nc(-c1ccccc1)n2-c1ccccc1 [SKF-97293]	66	0	39	29	56	27	16	8	0	9	0	0	36	0	2	6	25	17	0	4
Cc1ccc(C(=O)N2CC[C@@H](O)C2)cc1-n1c(C)cc(OCc2ccc(F)cc2F)c(Br)c1=O	0	4	0	0	0	0	0	0	0	0	0	7	4	77	30	2	12	0	0	0
Cc1ccc(F)c(C(=O)Nc2cccc(-c3nn4ccccc4c3-c3ccnc(Nc4cccc(F)c4)n3)c2)c1F [GSK361061]	0	77	100	4	21	42	3	0	14	0	0	16	6	99.7	11	18	11	14	6	0
Cl.NC(=O)c1cccc(Nc2nccc(Nc3ccc(Oc4c(Cl)cccc4Cl)c(Cl)c3)n2)c1 [GW659009]	7	0	15	34	8	72	0	0	0	0	0	0	0	36	0	15	0	0	0	0
O=C(Nc1n[nH]c2nc(-c3ccc(O)cc3)ccc12)C1CC1 [SB-710363]	0	92.1	0	0	72	0	0	0	11	61	56	6	48	32	5	28	14	5	0	0
CNC(=O)c1ccccc1Nc1nc(Nc2ccc(N3CCOCC3)cc2)ncc1Cl.Cl [GSK1576028]	41	26	35	71	61	100	78	66	83	11	43	0	80	100	42	43	17	84	72	17
CN(C)S(=O)(=O)c1cc(-c2ccc3nccc(-c4cccc(S(N)(=O)=O)c4)c3c2)cnc1N [GSK1669921]	11	4	0	7	21	39	1	3	0	5	0	0	0	16	9	31	17	0	8	95.5
C[C@@H]1CC[C@@H](C(=O)Nc2ccccc2)CN1c1cc(-c2ccc3c(N)n[nH]c3c2)nc(N)n1 [GSK2286062]	23	11	10	20	6	0	0	0	6	0	13	10	0	23	64	7	29	0	21	0
c1ccc(Oc2ccc(Nc3ccnc4cc(-c5ccc(CNCCN6CCOCC6)o5)ccc34)cc2)nc1 [GW567145]	20	12	2	0	0	3	0	0	0	0	0	2	65	89	0	6	11	3	0	0
COC(=O)Nc1nc2ccc(Oc3ccc(NC(=O)Nc4cc(C(F)(F)F)ccc4F)cc3)cc2n1C.Cl [GW692089]	32	8	0	0	0	6	0	0	0	0	0	12	78	100	0	6	4	0	0	0
C[C@@H](Oc1cc(-n2cnc3cc(-c4ccnc(NCCS(C)(=O)=O)c4)ccc32)sc1C(N)=O)c1ccccc1Cl [GSK907232]	69	14	20	6	32	26	0	0	0	7	9	25	71	97.4	28	14	12	0	2	0
Cc1ccc(C(=O)Nc2ccc(Nc3ccnc4cc(-c5nccs5)ccc34)cc2O)cc1.Cl [GW494702]	19	0	6	0	0	9	1	0	0	0	0	0	28	74	10	7	0	4	0	0
Oc1cc(Nc2ccnc3cc(I)ccc23)ccc1F [GW552771]	17	58	8	0	0	17	0	0	0	3	0	15	19	49	0	0	0	0	0	0
CC(C)(C)c1ccc2nccc(Nc3cccc(O)c3)c2c1 [GW856795]	30	0	0	0	0	0	23	0	2	0	0	0	81	1	96.3	0	0	0	9	38
Cc1cccc(NC(=O)Nc2ccc(Oc3ncnc4ccn(C)c34)cc2)c1	0	0	0	0	0	0	0	0	0	0	0	0	99.7	100	0	0	0	0	0	0
COc1ccc(CNC(=O)NC2CCN(c3ccnc(Nc4ccc(F)cc4)n3)CC2)cc1 [GSK1379788]	8	0	0	0	0	6	0	0	2	0	0	0	0	35	0	0	13	0	0	0
